From PubChem BioAssay (NCATS)
Records with an inconclusive call do not appear. Calls of active or inactive are those of the source. Calls come from the whole dose curve; as a rule, active = well fitted inhibition curve with a large enough effect; inconclusive = small, poorly fitted or top-dose-only effect; inactive = flat fitted curve, though single readings scatter.

What was measured:
Assay in all cases: qHTS profiling for inhibitors of Plasmodium falciparum proliferation (AID 504749); note: nearly all actives have a fitted effect of over 60% in size
Conditions in all cases: P. falciparum in erythrocytes, SYBR Green DNA, 72 h; series mostly up to 28.7 µM
CP329 = tested on: CP329
Outline: (§1)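 P. falciparum-infected erythrocytes (0.3% parasitemia, 2.5% hematocrit final) were exposed to compounds for 72 h at 37 C in 5% CO2, then lysed with SYBR Green buffer overnight at room temperature; parasite DNA fluorescence was normalized to artemisinin and DMSO controls.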

CP335 = tested on: CP335
Outline: as §1

DFO2036 = tested on: DFO2036
Outline: as §1

DIV14 = tested on: DIV14
Outline: as §1

DIV17 = tested on: DIV17
Outline: as §1

DIV30 = tested on: DIV30
Outline: as §1

Dd2 = tested on: Dd2
Outline: as §1

ECU = tested on: ECU
Outline: as §1

FAB9 = tested on: FAB9
Outline: as §1

GB4 = tested on: GB4
Outline: as §1

HB3 = tested on: HB3
Outline: as §1

ICS = tested on: ICS
Outline: as §1

JCK = tested on: JCK
Outline: as §1

N140 = tested on: N140
Outline: as §1

P93_24 = tested on: P93_24
Outline: as §1

P94_40 = tested on: P94_40
Outline: as §1

PAD = tested on: PAD
Outline: as §1

PC15 = tested on: PC15
Outline: as §1

PC26 = tested on: PC26
Outline: as §1

PC49 = tested on: PC49
Outline: as §1

Measured: outcome

CCc1cccc2c3c([nH]c12)[C@@](CC)(CC(=O)O)OCC3
inactive: CP329 | CP335 | DFO2036 | DIV14 | DIV17 | DIV30 | Dd2 | ECU | FAB9 | GB4 | HB3 | ICS | JCK | N140 | P93_24 | P94_40 | PAD | PC15 | PC26 | PC49

CCOC(=O)C(CCc1ccccc1)NC(C)C(=O)N1Cc2ccccc2CC1C(=O)O (centres undefined)
inactive: CP329 | CP335 | DFO2036 | DIV14 | DIV17 | DIV30 | Dd2 | ECU | FAB9 | GB4 | HB3 | ICS | JCK | N140 | P94_40 | PAD | PC15 | PC26 | PC49
